Source: PubChem BioAssay (NCI)
The panel holds about 83,000 compounds, 20% with a hit somewhere; the sample as a whole holds those more often.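 Each cell line was grown in a 96-well plate and treated with one concentration of compound for 48 hours. Values below 10 were considered active.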 Calls of active or inactive are those of the source.

What was measured:
Experiment in all cases: NCI-60 one-dose screen, 48 h (100 = growth as untreated, 0 = no growth, -100 = all killed)
Conditions in all cases: 10 µM unless noted
DU-145 prostate = test system: DU-145 prostate
K-562 leukemia = test system: K-562 leukemia
MALME-3M melanoma = test system: MALME-3M melanoma
MDA-MB-231 breast = test system: MDA-MB-231 breast
RXF 393 renal = test system: RXF 393 renal
SF-268 CNS = test system: SF-268 CNS
SF-295 CNS = test system: SF-295 CNS
SF-539 CNS = test system: SF-539 CNS
UACC-257 melanoma = test system: UACC-257 melanoma
M14 melanoma = test system: M14 melanoma

Measured: growth

CN(C)c1nc(NCCNS(=O)(=O)c2ccc(C(=O)/C=C/c3ccc(Cl)cc3)cc2)nc(N2CCOCC2)n1
active: DU-145 prostate 6.95% | K-562 leukemia -6.36% | RXF 393 renal -59.3% | SF-539 CNS -67.5% | M14 melanoma -20.2%
inactive: MALME-3M melanoma 89.2% | MDA-MB-231 breast 15.7% | SF-268 CNS 57.8% | SF-295 CNS 55.5% | UACC-257 melanoma 71.5%

COc1ccc(-c2nc3ccc(-c4nnc(SCc5ccccc5)o4)cc3[nH]2)cc1
active: MALME-3M melanoma -74.9% | MDA-MB-231 breast -67.3% | RXF 393 renal -75.3% | SF-268 CNS -6.18% | SF-295 CNS -75% | SF-539 CNS -99.7% | M14 melanoma 5.59%
inactive: DU-145 prostate 10.2% | K-562 leukemia 11.2% | UACC-257 melanoma 21.8%

CS(=O)(=O)Nc1cc(-c2ccc3ncnc(N4CCc5cc(F)c(Cl)cc54)c3c2)cnc1Cl
inactive: DU-145 prostate 10.5% | K-562 leukemia 35.8% | SF-268 CNS 14.9%
active: MALME-3M melanoma -21.2% | MDA-MB-231 breast -17.8% | RXF 393 renal -5.59% | SF-295 CNS -23.8% | SF-539 CNS -22.7% | UACC-257 melanoma -2.81% | M14 melanoma 9.59%

Cc1ccc(Cl)cc1NC(=O)N/C(N)=N/c1nc2ccccc2s1
active: DU-145 prostate -35% | K-562 leukemia 4.45% | MDA-MB-231 breast -42.7% | RXF 393 renal -28.5% | SF-295 CNS -49.6% | SF-539 CNS -51.2% | M14 melanoma -17.1%
inactive: MALME-3M melanoma 15.6% | SF-268 CNS 15.4% | UACC-257 melanoma 44.8%

O=C(N=Nc1c(O)[nH]c2ccc(Cl)cc12)c1ccc2nc(-c3ccc(Cl)cc3)[nH]c2c1
inactive: UACC-257 melanoma 57.8%
active: DU-145 prostate 5.09% | K-562 leukemia 8.93% | MALME-3M melanoma -1.72% | MDA-MB-231 breast -79.9% | RXF 393 renal -27.7% | SF-268 CNS 0.662% | SF-295 CNS -12.5% | SF-539 CNS -93.6% | M14 melanoma -6.49%

COc1cc(CNC(=O)C[C@H](C)CCC=C(C)C)ccc1OCc1cn(-c2cccc(C(F)(F)F)c2)nn1
inactive: DU-145 prostate 101% | K-562 leukemia 59% | MALME-3M melanoma 80.8% | MDA-MB-231 breast 87.2% | RXF 393 renal 88.3% | SF-268 CNS 83.9% | SF-295 CNS 72.9% | SF-539 CNS 16.3% | UACC-257 melanoma 104% | M14 melanoma 92.1%

Cc1ccc(C2CC(c3ccc(S(=O)(=O)NCCNc4nc(N(C)C)nc(N5CCOCC5)n4)cc3)=Nc3c(N)nc(N)nc3N2)cc1 (stereo not given)
inactive: DU-145 prostate 66% | K-562 leukemia 22.8% | MALME-3M melanoma 57.3% | MDA-MB-231 breast 31% | RXF 393 renal 10.6% | SF-268 CNS 45.2% | SF-295 CNS 32.7% | SF-539 CNS 43.8% | UACC-257 melanoma 72.6% | M14 melanoma 44.7%

CC1CCc2c(sc3nc(SCC(=O)c4cccc([N+](=O)[O-])c4)n(-c4ccccc4)c(=O)c23)C1 (stereo not given)
inactive: DU-145 prostate 63.1% | K-562 leukemia 57.1% | MALME-3M melanoma 111% | MDA-MB-231 breast 10.1% | RXF 393 renal 99.9% | SF-268 CNS 73.2% | SF-295 CNS 74.2% | UACC-257 melanoma 97.8% | M14 melanoma 80.6%
active: SF-539 CNS -10.9%

C/C(=N\Nc1ccc(S(N)(=O)=O)cc1)c1cnn(-c2cc(=O)[nH]c3ccc(Br)cc23)c1C
inactive: DU-145 prostate 77.9% | K-562 leukemia 35% | MALME-3M melanoma 21.7% | MDA-MB-231 breast 31.4% | RXF 393 renal 68.6% | SF-268 CNS 57.3% | SF-295 CNS 91.9% | SF-539 CNS 41.6% | UACC-257 melanoma 66.3% | M14 melanoma 73%

C=CC[n+]1cccc2c3ccccc3ccc21
active: MALME-3M melanoma 2.38%
inactive: DU-145 prostate 58.4% | K-562 leukemia 27.8% | MDA-MB-231 breast 77.6% | RXF 393 renal 69.7% | SF-268 CNS 22.7% | SF-295 CNS 21.4% | SF-539 CNS 66.6% | UACC-257 melanoma 20.9% | M14 melanoma 65.9%

COc1ccc2[nH]cc(-c3cc4nc(-c5cn(C)c6ncccc56)cc(N)n4n3)c2c1
inactive: SF-268 CNS 32.8% | UACC-257 melanoma 72.7%
active: DU-145 prostate 9.07% | K-562 leukemia -31.7% | MALME-3M melanoma -60.6% | MDA-MB-231 breast -58.4% | RXF 393 renal -62.3% | SF-295 CNS -71.4% | SF-539 CNS -93.6% | M14 melanoma -49.5%

O=C(N/N=C/c1ccoc1)c1[nH]c2ccc(Br)cc2c1-c1ccccc1
active: DU-145 prostate -48.3% | K-562 leukemia 3.56% | MALME-3M melanoma -84.7% | MDA-MB-231 breast -85.6% | RXF 393 renal -86.3% | SF-268 CNS -56.8% | SF-295 CNS -97.9% | SF-539 CNS -97.6% | UACC-257 melanoma -78.1% | M14 melanoma -84.6%

COc1ccc(NC(=O)CSc2nnc(-c3ccc(-c4nc5ccc(Cl)cc5[nH]4)cc3)o2)cc1
active: DU-145 prostate 8.29% | MALME-3M melanoma 0.449% | MDA-MB-231 breast -30.2% | RXF 393 renal -37% | SF-539 CNS -91.1%
inactive: K-562 leukemia 13.3% | SF-268 CNS 45.4% | SF-295 CNS 43.8% | UACC-257 melanoma 29% | M14 melanoma 13.5%

FC(F)(F)c1cc2c(Cl)ncnc2n1CCN1CCCCC1
inactive: DU-145 prostate 50% | MALME-3M melanoma 86.9% | MDA-MB-231 breast 38.8% | RXF 393 renal 80.8% | SF-295 CNS 80.9% | SF-539 CNS 73.4% | UACC-257 melanoma 73.6% | M14 melanoma 24.1%
active: K-562 leukemia 0.547% | SF-268 CNS 9.33%

CCCCCCCCc1ccc(C(=O)Nc2ccc(C)cc2C(=O)O)cc1
inactive: DU-145 prostate 95% | K-562 leukemia 59.4% | MALME-3M melanoma 92.2% | MDA-MB-231 breast 96.9% | RXF 393 renal 110% | SF-268 CNS 96% | SF-295 CNS 51.1% | SF-539 CNS 100% | UACC-257 melanoma 95.8% | M14 melanoma 104%

COc1ccc(-c2cc(C(=O)N=Nc3c(O)[nH]c4ccc(Cl)cc34)c3ccccc3n2)cc1
inactive: DU-145 prostate 19% | K-562 leukemia 64.8% | MALME-3M melanoma 90.1% | RXF 393 renal 133% | SF-268 CNS 68.8% | SF-295 CNS 96.7% | SF-539 CNS 44.8% | UACC-257 melanoma 106% | M14 melanoma 76.9%
active: MDA-MB-231 breast -44.2%

NS(=O)(=O)c1ccc(N2N=C(c3ccc(NC(=O)Nc4ccccc4)cc3)CC2c2ccc(Br)cc2)cc1 (stereo not given)
inactive: K-562 leukemia 16.7%
active: DU-145 prostate -7.86% | MALME-3M melanoma -97.1% | MDA-MB-231 breast -94.8% | RXF 393 renal -96.4% | SF-268 CNS -29.7% | SF-295 CNS -64.9% | SF-539 CNS -99.2% | UACC-257 melanoma -16.8% | M14 melanoma -69.2%

Cn1cc(-c2cc(N)n3nc(-c4c[nH]c5ccc(F)cc45)cc3n2)c2cccnc21
active: DU-145 prostate -75.7% | K-562 leukemia -32% | MALME-3M melanoma -93% | MDA-MB-231 breast -85.9% | RXF 393 renal -81.2% | SF-268 CNS -27% | SF-295 CNS -93.9% | SF-539 CNS -96.3% | UACC-257 melanoma -87.3% | M14 melanoma -89.5%

COc1cc(C2CC(c3ccc(Cl)cc3)=Nc3c(N)nc(N)nc3N2)ccc1Oc1nc(Nc2ccc(F)cc2)nc(N(C)C)n1 (stereo not given)
inactive: DU-145 prostate 60% | MALME-3M melanoma 54.1% | MDA-MB-231 breast 23.8% | SF-268 CNS 52.2% | SF-295 CNS 53.3% | SF-539 CNS 63.7% | UACC-257 melanoma 47.9% | M14 melanoma 43.2%
active: K-562 leukemia 8.16% | RXF 393 renal -4.44%

O=C(c1ccc(Cl)cc1)C1[C@H](c2ccccc2Cl)[C@@H](c2ccccc2)NC12C(=O)Nc1ccccc12 (stereo not given in full)
active: DU-145 prostate -12.8% | K-562 leukemia -36.6% | MALME-3M melanoma -34.8% | MDA-MB-231 breast -64.8% | RXF 393 renal -80.8% | SF-268 CNS 2.93% | SF-295 CNS -72.3% | SF-539 CNS -89.7% | UACC-257 melanoma 1.79% | M14 melanoma -75.7%

COc1ccc(C2=NN(C(=O)[C@H]3[C@@H](c4ccco4)c4sc(=O)[nH]c4S[C@@H]3C)C(c3ccc4ccccc4c3)C2)cc1 (stereo not given in full)
inactive: DU-145 prostate 62.7% | K-562 leukemia 16% | MALME-3M melanoma 50.6% | MDA-MB-231 breast 47.5% | RXF 393 renal 11.2% | SF-268 CNS 45.3% | SF-295 CNS 38.6% | SF-539 CNS 28.6% | UACC-257 melanoma 43.2% | M14 melanoma 24.1%

COc1cccc(/C=C/c2nc3ccccc3c(=O)n2CC(=O)Nc2ccccc2)c1
active: MDA-MB-231 breast -29% | RXF 393 renal 0.184%
inactive: DU-145 prostate 87.8% | K-562 leukemia 93% | MALME-3M melanoma 56.1% | SF-268 CNS 69.5% | SF-295 CNS 48.8% | SF-539 CNS 11.8% | UACC-257 melanoma 67.8% | M14 melanoma 47.8%

Cc1ccccc1Nc1nnc(-c2c[nH]c3ccccc23)o1
inactive: DU-145 prostate 26.4% | MALME-3M melanoma 33.5% | MDA-MB-231 breast 26.9% | SF-268 CNS 59% | UACC-257 melanoma 49.7%
active: K-562 leukemia 7.28% | RXF 393 renal -4.44% | SF-295 CNS 8.71% | SF-539 CNS -25.9% | M14 melanoma 6.24%

Cc1nn(-c2ccccc2)c2nc(C)n(C(=O)N/N=C/c3ccccc3)c(=O)c12
inactive: DU-145 prostate 114% | K-562 leukemia 95.6% | MALME-3M melanoma 91.5% | MDA-MB-231 breast 91.8% | RXF 393 renal 111% | SF-268 CNS 104% | SF-295 CNS 94.9% | SF-539 CNS 93.8% | UACC-257 melanoma 106% | M14 melanoma 98.5%
